From PubChem BioAssay (EPA / NIEHS) come the findings set out here.

Read-out in experiment [1]: Interleukin-1 alpha (IL1a), IL1A (gene 3552)
Nature of the experiment: BSK_LPS_IL1a: BioMAP Diversity Plus: LPS Assay for Interleukin-1 alpha (IL1a) Biomarker Activity (AID 2283080). The conditions noted are these: primary human HUVEC with PBMC; actives raise or lower the signal. Summed up: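 Measured: IL-1 alpha via ELISA at 24 h in LPS-activated human umbilical vein endothelium–PBMC co-culture. Baseline: DMSO, bidirectional fitting.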

Experiment [2] is described as follows: BSK_LPS_PGE2: BioMAP Diversity Plus: LPS Assay for Prostaglandin E2 (PGE2) Biomarker Activity (AID 2283082). The conditions noted are these: primary human HUVEC with PBMC; actives raise or lower the signal. In a few lines: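 Endpoint derived from bidirectional curve fitting versus DMSO of ELISA-measured PGE2 in LPS-stimulated human primary vascular co-culture (HUVEC with PBMC) harvested at 24 h.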

Read-out in experiment [3]: Macrophage colony-stimulating factor (MCSF), CSF1 (gene 1435)
In words: BSK_LPS_MCSF: BioMAP Diversity Plus: LPS Assay for Macrophage colony-stimulating factor (MCSF) Biomarker Activity (AID 2283083). The note with it: primary human HUVEC with PBMC; actives raise or lower the signal. In a few lines:
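Compound is added to a human vascular primary co-culture of umbilical vein endothelium and blood mononuclear cells. After 24 h, M-CSF is quantified by ELISA. Signal changes are fitted in both directions against DMSO.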

Read-out in experiment [4]: Tissue Factor, F3 (gene 2152)
In words: BSK_LPS_TissueFactor: BioMAP Diversity Plus: LPS Assay for Tissue Factor Biomarker Activity (AID 2283084). The conditions noted are these: primary human HUVEC with PBMC; actives raise or lower the signal. In a few lines:
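In this co-culture system of umbilical vein endothelium with PBMC, stimulated with LPS, cell-surface CD142 is detected by ELISA at 24 h. Endpoint values derive from bidirectional fitting, DMSO serving as baseline.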

Read-out in experiment [5]: Tumor necrosis factor (Homo sapiens) (UniProt P01375)
In words: BSK_LPS_TNFa: BioMAP Diversity Plus: LPS Assay for Tumour Necrosis Factor alpha (TNFa) Biomarker Activity (AID 2283085). The conditions noted are these: primary human HUVEC with PBMC; actives raise or lower the signal. In a few lines:
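Primary human vascular co-culture of HUVEC and PBMC; TNFa ELISA 24 h after treatment, analysed as increase or decrease relative to DMSO control.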

Read-out in experiment [6]: Vascular cell adhesion molecule 1 (VCAM1), VCAM1 (gene 7412)
In words: BSK_LPS_VCAM1: BioMAP Diversity Plus: LPS Assay for Vascular cell adhesion molecule 1 (VCAM1) Biomarker Activity (AID 2283086). The note with it: primary human HUVEC with PBMC; actives raise or lower the signal. In a few lines: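 Primary human vascular co-culture (umbilical vein endothelium plus PBMC) stimulated with LPS received chemical; 24 h later VCAM-1 was read by ELISA. Overt cytotoxicity was assessed by sulforhodamine B staining of parallel cultures at the same time point.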

Read-out in a further experiment: CD38, CD38 (gene 952)
In words: BSK_SAg_CD38: BioMAP Diversity Plus: SAg Assay for CD38 Biomarker Activity (AID 2283087). The conditions noted are these: primary human HUVEC with PBMC; actives raise or lower the signal. In a few lines: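 Fluorescence ELISA of cell-surface CD38 served as the read-out, with either increase or decrease fitted against DMSO controls. Cells were a human umbilical vein endothelium plus PBMC co-culture under SEB/TSST-1 stimulation, measured 24 h after dosing.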

Read-out in a further experiment: CD40, CD40 (gene 958)
In words: BSK_SAg_CD40: BioMAP Diversity Plus: SAg Assay for CD40 Biomarker Activity (AID 2283088). The conditions noted are these: primary human HUVEC with PBMC; actives raise or lower the signal. Summed up:
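Fluorescence ELISA read-out of CD40 from umbilical vein endothelium plus peripheral blood mononuclear cells, sampled 24 h after dosing. Values come from bidirectional curve fitting with DMSO as baseline.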

Read-out in a further experiment: CD69, CD69 (gene 969)
Nature of the experiment: BSK_SAg_CD69: BioMAP Diversity Plus: SAg Assay for CD69 Biomarker Activity (AID 2283089).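 As to AC50: cell surface CD69 protein quantified by ELISA with fluorescence detection.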 The conditions noted are these: primary human HUVEC with PBMC; actives raise or lower the signal. In a few lines: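 HUVEC co-cultured with PBMC were dosed with chemical, and CD69 was measured by ELISA with fluorescence read-out 24 h later. Bidirectional curve fitting used DMSO as negative control and activity baseline.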

Read-out in experiment [7]: Monocyte Chemoattractant Protein-1 (MCP1), CCL2 (gene 6347)
Nature of the experiment: BSK_SAg_MCP1: BioMAP Diversity Plus: SAg Assay for Monocyte Chemoattractant Protein-1 (MCP1) Biomarker Activity (AID 2283090). The conditions noted are these: primary human HUVEC with PBMC; actives raise or lower the signal. In a few lines:
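MCP-1 levels in the endothelial–PBMC SAg co-culture were quantified by ELISA at 24 h post-dosing; both increases and decreases versus DMSO scored. Cytotoxicity monitored by SRB total protein in parallel cultures.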

Read-out in experiment [8]: E-selectin (Homo sapiens) (UniProt P16581)
Nature of the experiment: BSK_SAg_Eselectin: BioMAP Diversity Plus: SAg Assay for Eselectin Biomarker Activity (AID 2283091). The conditions noted are these: primary human HUVEC with PBMC; actives raise or lower the signal. Summed up: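 Primary human endothelial cells and peripheral blood mononuclear cells were co-cultured and exposed to chemical for 24 hours. E-selectin levels were then quantified by ELISA, with bidirectional curve fitting normalised to DMSO controls.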

Read-out in experiment [9]: Monokine induced gamma interferon (MIG), CXCL9 (gene 4283)
Nature of the experiment: BSK_SAg_MIG: BioMAP Diversity Plus: SAg Assay for Monokine induced gamma interferon (MIG) Biomarker Activity (AID 2283092). The note with it: primary human HUVEC with PBMC; actives raise or lower the signal. Summed up:
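HUVEC plus human PBMC co-culture, chemicals dosed and MIG (CXCL9) quantified by ELISA at 24 h. Bidirectional curve fitting against DMSO as negative control and baseline, so both gain and loss of signal count as activity.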

Experiment [10] is described as follows: BSK_SAg_PBMCCytotoxicity: PBMC Cytotoxicity Assessment in the BioMAP Diversity Plus: SAg Assay (AID 2283093).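 Also: PBMC viability measured as Alamar Blue reduction fluorescence at 546/580 nm; fitted both ways against DMSO so a hit may be loss or gain of signal.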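 As to AC50: PBMC superantigen activated with SEB plus TSST-1 one hour after compound addition.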 The note with it: primary human HUVEC with PBMC. Summed up: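 Compound added to 75,000 PBMC/well for 1 h; SEB and TSST-1 then added at 20 ng/mL final each; 90 h incubation; Alamar Blue 6 h; read 546/580 nm ex/em. Activity fitted bidirectionally relative to DMSO baseline.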

Read-out in experiment [11]: Interleukin-8 (IL8), CXCL8 (gene 3576)
Nature of the experiment: BSK_SAg_IL8: BioMAP Diversity Plus: SAg Assay for Interleukin-8 (IL8) Biomarker Activity (AID 2283094). The conditions noted are these: primary human HUVEC with PBMC; actives raise or lower the signal. In a few lines: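 In this co-culture of human umbilical vein endothelium with peripheral blood mononuclear cells, IL-8 is assayed by ELISA at 24 h. DMSO serves as baseline for bidirectional curve fitting.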

Experiment [12] is described as follows: BSK_SAg_Proliferation: Cell Proliferation Assessment in the BioMAP Diversity Plus: SAg Assay (AID 2283095).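 Also: relative cell number as total protein by SRB absorbance in sub-confluent culture.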 The conditions noted are these: primary human HUVEC with PBMC. Summed up:
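Readout is SRB-stained protein (560 nm) in a primary human HUVEC and PBMC co-culture; sub-confluent cultures are read at 96 h. Activity is fitted bidirectionally using DMSO as baseline.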

Experiment [13] is described as follows: BSK_SAg_SRB: Viability Assessment in the BioMAP Diversity Plus: SAg Assay (AID 2283096).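 Also: cells read one day after compound addition; hits may be either gain or loss of signal compared with DMSO.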 The note with it: primary human HUVEC with PBMC. Summed up:
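Total protein by sulforhodamine B staining, 24 h after dosing, in HUVEC–PBMC co-culture; DMSO-referenced bidirectional fitting.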

SMILES strings stand for the structures. Activity calls are given as the source filed them. The calls were made as follows: active = hit-call score of the fitted dose curve at least 0.9, where 1 is the maximum; inactive = score below 0.9.

Sequence of Tumor necrosis factor (Homo sapiens) (P01375 whole entry, looked up): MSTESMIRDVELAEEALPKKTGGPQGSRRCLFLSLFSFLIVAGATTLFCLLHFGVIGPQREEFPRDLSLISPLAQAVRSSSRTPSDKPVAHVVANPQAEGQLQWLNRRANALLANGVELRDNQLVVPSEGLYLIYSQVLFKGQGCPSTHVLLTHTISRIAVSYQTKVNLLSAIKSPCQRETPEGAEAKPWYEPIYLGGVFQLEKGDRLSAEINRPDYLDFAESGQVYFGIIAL
Sequence of E-selectin (Homo sapiens) (P16581 whole entry, looked up): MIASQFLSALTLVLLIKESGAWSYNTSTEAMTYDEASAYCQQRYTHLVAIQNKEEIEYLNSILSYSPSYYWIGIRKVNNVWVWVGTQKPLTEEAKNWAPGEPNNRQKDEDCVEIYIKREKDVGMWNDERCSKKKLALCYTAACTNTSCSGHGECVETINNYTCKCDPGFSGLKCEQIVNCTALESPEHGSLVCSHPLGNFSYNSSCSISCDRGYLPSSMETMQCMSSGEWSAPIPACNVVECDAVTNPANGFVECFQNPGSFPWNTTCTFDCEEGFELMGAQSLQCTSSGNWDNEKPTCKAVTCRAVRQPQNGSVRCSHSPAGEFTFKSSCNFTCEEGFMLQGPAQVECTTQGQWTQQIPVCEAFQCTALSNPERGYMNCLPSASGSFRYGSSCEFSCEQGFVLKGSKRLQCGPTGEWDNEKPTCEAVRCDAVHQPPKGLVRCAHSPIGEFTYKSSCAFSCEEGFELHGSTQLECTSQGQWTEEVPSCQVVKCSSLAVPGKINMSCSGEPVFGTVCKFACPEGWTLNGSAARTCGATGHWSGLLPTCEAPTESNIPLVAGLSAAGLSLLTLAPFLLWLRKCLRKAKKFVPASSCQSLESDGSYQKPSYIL

As to `Cc1ccc(N=CN(C)C=Nc2ccc(C)cc2C)c(C)c1`, the half-maximal activity concentration (AC50) is 30.2 µM (active) in [1]; 11.6 µM (active) in experiment [2]; 32.6 µM (active) in experiment [3]; 32.6 µM (active) in [4]; 33.6 µM (active) in experiment [5]; 26.6 µM (active) in experiment [6]. The AC50 with CD38, CD38 (gene 952) was 29.1 µM (active); with CD40, CD40 (gene 958) it was 31.9 µM (active); with CD69, CD69 (gene 969) it was 31.5 µM (active); in [7] it was 30.9 µM (active); in [8] it was 26.5 µM (active); in experiment [9], 30.7 µM (active). In addition, the figures for the AC50 in experiment [10], in experiment [12] and in [13] were 34.9 µM (active), 21.7 µM (active) and 33.2 µM (active), respectively. Also, the result in experiment [11] was inactive.

Take `CCCC(=NOCC)C1=C(O)CC(CC(C)SCC)CC1=O` (stereo unspecified): the result in experiment [1], in experiment [2], in experiment [3], in [4], in experiment [5] and in [6] was inactive. In addition, the outcome is “inactive” in the experiment with CD38, CD38 (gene 952); “inactive” with CD40, CD40 (gene 958); “inactive” in the experiment with CD69, CD69 (gene 969); “inactive” in experiment [7]; “inactive” in experiment [8]; “inactive” in experiment [9]. Moreover, the outcome in experiment [10], in [11], in experiment [12] and in experiment [13] was inactive.

In the case of `O=C(O)c1c(Cl)ccc2cc(Cl)cnc12`, the outcome in [1], in experiment [2], in experiment [3], in experiment [4], in experiment [5] and in [6] was inactive. Further, the outcome is “inactive” with CD38, CD38 (gene 952); “inactive” with CD40, CD40 (gene 958); “inactive” in the experiment with CD69, CD69 (gene 969); “inactive” in experiment [7]; “inactive” in experiment [8]; “inactive” in [9]. Further, the outcome in [10], in [11], in experiment [12] and in [13] was inactive.

Consider `CO/N=C(/C1=NOCCO1)c1ccccc1Oc1ncnc(Oc2ccccc2Cl)c1F`, for which the outcome in experiment [1], in [2], in experiment [4], in experiment [5] and in experiment [6] was inactive. Besides, the concentration at half-maximal activity (AC50) in [3] was 19.2 µM (active); in the experiment with CD38, CD38 (gene 952), 22.3 µM (active); with CD40, CD40 (gene 958), 14.9 µM (active); with CD69, CD69 (gene 969), 9.36 µM (active); in experiment [7], 27.2 µM (active); in experiment [8], 12.7 µM (active). The AC50 in experiment [9] was 34.7 µM (active); in experiment [10], 1.98 µM (active); in [11], 11 µM (active); in experiment [12], 15.8 µM (active); in experiment [13], 18.3 µM (active).

In the case of `CN/C(=N\[N+](=O)[O-])NCc1cnc(Cl)s1`, the outcome in experiment [1], in [2], in experiment [3], in experiment [4], in experiment [5] and in experiment [6] was inactive. Besides, the outcome was “inactive” with CD38, CD38 (gene 952); “inactive” with CD40, CD40 (gene 958); “inactive” with CD69, CD69 (gene 969); “inactive” in [7]; “inactive” in experiment [8]; “inactive” in experiment [9]. The outcome in experiment [10], in [11], in experiment [12] and in [13] was inactive.

Consider `CCNC(=O)NC(=O)C(C#N)=NOC`, for which the result in [1], in [2], in experiment [3], in experiment [4], in [5] and in experiment [6] was inactive. Besides, the outcome with CD38, CD38 (gene 952) is “inactive”; in the experiment with CD40, CD40 (gene 958) it was “inactive”; in the experiment with CD69, CD69 (gene 969) it was “inactive”; in [7] it was “inactive”; in experiment [8], “inactive”; in experiment [9] it was “inactive”. The result in experiment [10], in experiment [11], in experiment [12] and in [13] was inactive.
